This passage reports Potency results from PubChem BioAssay (NCATS).

Inconclusive results are not listed. The source made the active and inactive calls. Calls follow the shape of the dose curve; as a rule, active = well fitted cell-killing curve with a large enough effect; inconclusive = small, poorly fitted or top-dose-only effect; inactive = flat fitted curve, though single readings scatter.
Potency is read from the fitted curve at half-maximal effect.

The assay can be described thus: qHTS of pediatric cancer cell lines to identify multiple opportunities for drug repurposing: Confirmatory screen for A673 cells (AID 1347110).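 Also: cells exposed to compound for 48 h before the viability read; nearly all actives have a fitted effect of over 65% in size.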 As to conditions: A673 Ewing sarcoma cell viability. The source says:
Drug repurposing or repositioning has been offered as a strategy for drug development in oncology programs. This approach has special potential for childhood cancers and other rare or orphan diseases, where the expected return on new drug development has been a disincentive to pharmaceuticals.
In this project we exploit the poly-pharmacology of drugs to discover new indications via phenotypic screening of a panel of 19 well-characterized cell lines derived from solid tumors seen in children and adolescents. The goal is to identify approved drugs with previously unrecognized anticancer properties that has the potential to reveal new mechanisms and biological processes involved in carcinogenesis or drug resistance. We employed a titration-based paradigm (quantitative high-throughput screening or qHTS), where all compounds were tested at multiple concentrations for their effect on cell viability. Concentration-response curves (CRCs) were derived directly from the primary screen, and both potency and efficacy values were used to identify compounds with robust bioactivity profiles. We screened the NIH Chemical Genomics Center (NCGC) Pharmaceutical Collection (NPC) and Mechanism Interrogation Plate (MIPE) small molecule collections of approved and investigational compounds against these cell lines; and measured metabolically active cells after 48 hours of compound treatment as a proxy for cell viability.
Assay Submitter: Nathalia J. Martinez, National Center for Advancing Translational Sciences, National Institutes of Health, Rockville, MD, USA; email: natalia.martinez@nih.gov.
[1] Shen, M et al. Quantitative high-throughput phenotypic screening of pediatric cancer cell lines identifies multiple opportunities for drug repurposing. Oncotarget 2017 Dec 19;9(4):4758-4772. PMID 29435139.
The cells were obtained from University of North Carolina (UNC), Pediatric Preclinical Testing Program (PPT), and Coriell Institute (CI).
qHTS cell viability assay:
Cells were assayed in growth media at a density of 500-1,000 cells/well. Five microliters of cells were dispensed into 1,536-well, white, solid-bottom, TC-treated plates (Greiner Bio One) using a multidrop dispenser and incubated at 37 degrees C, 5% CO2, under a humidified atmosphere for 5 hours. Twenty-three nanoliters of compounds and controls (neutral control DMSO or positive control bortezomib at final concentration of 2.3 uM) were subsequently transferred by Kalypsys pintool. For primary screens, the MIPE collection was tested at 11-point dilutions (final concentrations range from 0.78 nM to 46 µM) and the NPC collection at 8-point dilutions (final concentrations range from 0.59 nM to 46 µM). Compounds tested in follow-up screens were assayed at 11-point dilutions. Cells were incubated for 48 hours, followed by addition of 3 uL of CellTiter-Glo (Promega). After a 15min incubation at room temperature, samples were analyzed for luminescence intensity using a ViewLux High-throughput CCD imager equipped with clear filters.
In the case of `COC(=O)c1nc(Cl)c(Cl)nc1N`, the Potency is 293 nM (active).
With `[O-][n+]1ccccc1SSc1cccc[n+]1[O-]`, the Potency is 1620 nM (active).
For `COC(=O)Nc1nc2ccc(C(=O)C3CC3)cc2[nH]1`, the Potency is 1310 nM (active).
Regarding `COc1cccc2c1C(=O)c1c(O)c3c(c(O)c1C2=O)C[C@@](O)(C(=O)CO)C[C@@H]3O[C@H]1C[C@H](N)[C@H](O[C@@H]2CCCCO2)[C@H](C)O1`, the Potency is 3290 nM (active).
Turning to `CCOC(=O)c1ccccc1O`, the Potency was 3290 nM (active).
Then `N=C1N=C(N)c2cc3ccccc3cc21`, with 38000 nM (active); and `CCCSc1ccc2nc(NC(=O)OC)[nH]c2c1`, with 2000 nM (active).
As for `Nc1ccc([N+](=O)[O-])cc1O`, the figure is 2140 nM (active); as for `CN(C)c1ccc(C(=C2C=CC(=[N+](C)C)C=C2)c2ccccc2)cc1`, 293 nM (active); as for `Oc1c(Br)cc(Br)c2cccnc12`, 11700 nM (active).
